PubChem BioAssay (NCI)
About 83,000 compounds went through this panel and 20% of them were active in at least one assay; those are over-represented in the sample as a whole.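 Cell lines were cultured in 96-well plates, exposed to a single compound concentration, and assessed for percent growth 48 hours later.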 Unmarked numbers belong to inactive results. The source made the active and inactive calls. The calls were made as follows: active = growth percent below 10; inactive = the rest.

System: MDA-MB-468 breast
Assay: NCI-60 one-dose screen, 48 h (100 = growth as untreated, 0 = no growth, -100 = all killed)
Conditions: 10 µM unless noted

Structure (SMILES)	growth
COc1cc2c(Oc3ccc(NC(=O)C4(C(=O)Nc5ccc(F)cc5)CC4)cc3F)ccnc2cc1OCCCN1CCOCC1	12.1%
CCOC(=O)CNC(=O)Nc1ccc(Oc2ccc(NC(=O)NCC(=O)OCC)cc2)cc1	99.5%
O=C1NC(=S)S/C1=C\c1cc(Br)ccc1O	112%
COc1ccc(Br)c2ccccc12	100%
CN(C)CC(=O)Nc1nc(-c2cccc(NS(=O)(=O)c3cccc4c(N(C)C)cccc34)c2)cs1	62%
C#CC[C@@H]1C[C@]2(C)[C@H]3CC[C@@H]4[C@H]5C(C(=C)C)CC[C@]5(C(=O)NCCCN5CCN(CCCN)CC5)CC[C@@]4(C)[C@]3(C)CC[C@H]2C(C)(C)[C@H]1OC(C)=O (stereo partly specified)	-76.5% (active)
C=C1CCC2C3(C)COC(c4ccccc4)OC3CCC2(C)C1C/C=C1/C(=O)OCC1OC(C)=O (stereo unspecified)	53%
CCCCC[C@H]1C/C=C2/C(=O)C=C[C@@H]2C/C=C\CCCC(=O)O[C@@H](CCCCC)C/C=C2/C(=O)C=C[C@@H]2C/C=C\CCCC(=O)O1	-27.8% (active)
Cc1ccc2[nH]c(=S)n(-c3ccc(S(=O)(=O)Nc4ccc(Cl)nn4)cc3)c(=O)c2c1	107%
CN(C)CCCOc1c2ccc(Cl)cc2nc2c1oc1ccccc12	-39.8% (active)
C#CC#CC#CC#CC#CC#CC#CC#CC[C@H]1OC[C@H](COC(=O)O[C@@H](C(=O)O[C@H]2C[C@@]3(O)[C@@H](OC(=O)c4ccccc4)[C@@H]4[C@]5(OC(C)=O)CO[C@@H]5C[C@H](O)[C@@]4(C)C(=O)[C@H](OC(C)=O)C(=C2C)C3(C)C)[C@@H](NC(=O)c2ccccc2)c2ccccc2)O1	19.3%
